In the supplement of paper PMC9262897, “Low-cost anti-mycobacterial drug discovery using engineered E. coli” (Nature Communications, 2022):
Structures can show the parent of a compound that is named as a salt. ± gives the standard deviation of the averaged measurements.

System: E. coli TESEC Mtb Alr
Assay: growth (OD600 after 10 h); higher = more growth (less inhibition)
Details: compound 0.1 mM
Method: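 TESEC Mtb Alr E. coli, or the Alr+ wild-type control, in 384-well plates with Prestwick library compounds at 0.1 mM and 1% DMSO, across arabinose induction levels of 1E3 to 1E7 nM. Growth is read as OD600 after 10 h at 37 °C in triplicate biological replicates.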

[1] = arabinose 1000 nM, raw OD600 reference: median of DMSO wells 0.294, cell-free background 0.041
[2] = arabinose 10000 nM, raw OD600 reference: median of DMSO wells 0.264, cell-free background 0.041
[3] = arabinose 100000 nM, raw OD600 reference: median of DMSO wells 0.201, cell-free background 0.041
[4] = arabinose 1000000 nM, raw OD600 reference: median of DMSO wells 0.193, cell-free background 0.041
[5] = arabinose 10000000 nM, raw OD600 reference: median of DMSO wells 0.146, cell-free background 0.041

| Compound | growth [1] | growth [2] | growth [3] | growth [4] | growth [5] |
| --- | --- | --- | --- | --- | --- |
| CC[C@@H](CO)NCCN[C@@H](CC)CO [Ethambutol dihydrochloride] | 0.291 ± 0.023 | 0.255 ± 0.0099 | 0.216 ± 0.021 | 0.18 ± 0.0035 | 0.147 ± 0.0024 |
| O=C(O)Cc1cc(I)c(Oc2ccc(O)c(I)c2)c(I)c1 [Tiratricol, 3,3',5-triiodothyroacetic acid] | 0.0428 ± 0.0019 | 0.04123 ± 0.00021 | 0.0442 ± 0.0023 | 0.0408 ± 0.00017 | 0.0558 ± 0.002 |
| NS(=O)(=O)c1cc2c(cc1Cl)NC(CC1CCCC1)NS2(=O)=O (stereo not given) [Cyclopenthiazide] | 0.278 ± 0.0078 | 0.2543 ± 0.0017 | 0.273 ± 0.013 | 0.191 ± 0.0034 | 0.143 ± 0.0052 |
| COC(=O)C1=C(C#N)NC(C)=C(C(=O)OC(C)C)C1c1cccc([N+](=O)[O-])c1 (stereo not given) [Nilvadipine] | 0.203 ± 0.014 | 0.2569 ± 0.001 | 0.164 ± 0.014 | 0.0883 ± 0.002 | 0.149 ± 0.033 |
| Cc1ccnc2c1NC(=O)c1cccnc1N2C1CC1 [Nevirapine] | 0.29 ± 0.0079 | 0.254 ± 0.0046 | 0.212 ± 0.0063 | 0.203 ± 0.0086 | 0.14 ± 0.0044 |
| CCCN[C@H]1CCc2nc(N)sc2C1 [Pramipexole dihydrochloride] | 0.289 ± 0.004 | 0.258 ± 0.0086 | 0.207 ± 0.015 | 0.191 ± 0.01 | 0.15 ± 0.0057 |
| Clc1ccc(Cn2c(CN3CCCC3)nc3ccccc32)cc1 [Clemizole hydrochloride] | 0.0807 ± 0.029 | 0.0496 ± 0.00062 | 0.106 ± 0.049 | 0.0465 ± 0.0005 | 0.06017 ± 0.00057 |
| CC(=O)Nc1nnc(S(N)(=O)=O)s1 [Acetazolamide] | 0.293 ± 0.023 | 0.253 ± 0.0037 | 0.234 ± 0.0084 | 0.166 ± 0.0058 | 0.141 ± 0.006 |
